Several values for one entry are separate records, joined by “and”; a condition that tells them apart may be missing. Equal values may be shown once. About 610 (9.5%) of roughly 6,400 compounds were called active. Cut-off read from the data, not from the text of the source: active = activity change below about -70%; inconclusive = no clear call, values can overlap the other calls; inactive = above that. The entries come from a sample that favours actives as a whole. Some structures have more than one record in an assay (separate samples or runs), and their calls can disagree.
Experiment: T. gondii ME49Luc in HeLa cells, luciferase assay, 72 h, no IFN-y (AID 1259421)
Details: stronger effect = lower value, concentration not given here

SMILES | activity change, negative = inhibition
CCc1ccccc1OC[C@@H](O)CN[C@H]1CCCc2ccccc21 | 23.1% (inactive) and 15.7% (inactive)
COc1c(OC)c2occc2c2oc(=O)ccc12 | 9.46% (inactive)
Cc1cc(NC(=O)Nc2ccc(N(C)C)cc2)c2cc(F)cc(F)c2n1 | 31.3% (inactive)
CC(C)C[C@H](NC(=O)[C@@H](NC(=O)c1cccc(-c2ccccc2)n1)[C@@H](C)O)B(O)O | -75.2% (active) and -70.7% (active)
CN1C2CC[C@@H]1CC(OC(=O)[C@H](CO)c1ccccc1)C2 (some centres not stated) | 5% (inactive)
Cn1ccc2cc(NC(=O)Nc3cccnc3)ccc21 | 22.9% (inactive) and -13.9% (inactive)
C=CCn1c(=O)c2cnc(Nc3ccc(N4CCN(C)CC4)cc3)nc2n1-c1cccc(C(C)(C)O)n1 | -82.2% (active)
COc1ccc(-c2noc(CC(=O)O)c2-c2ccc(OC)cc2)cc1 | 7.28% (inactive)
C=CC(=O)NCc1ccccc1 | 10.8% (inactive)
OC[C@H]1O[C@@H](n2cnc3c(NC4CCCC4)nc(Cl)nc32)[C@H](O)[C@@H]1O | 3.31% (inactive)
CCc1ccc(C(=O)C(C)CN2CCCCC2)cc1 (configuration not stated) | 8.8% (inactive) and 14.4% (inactive)
CC1(C)S[C@H]2[C@@H](NC(=O)[C@@H](NC(=O)N3CCN(S(C)(=O)=O)C3=O)c3ccccc3)C(=O)N2[C@@H]1C(=O)O | 5.45% (inactive)
CCC(C)[C@H]1O[C@]2(CC[C@@H]1C)C[C@@H]1C[C@@H](C/C=C(\C)[C@@H](OC3C[C@H](OC)C(O[C@H]4C[C@H](OC)[C@@H](O)[C@H](C)O4)[C@H](C)O3)[C@@H](C)/C=C/C=C3\CO[C@@H]4[C@H](O)C(C)=C[C@@H](C(=O)O1)[C@]34O)O2 (some centres not stated) | -67.1% (inactive)
CCCNC(C)C(=O)Nc1c(C)csc1C(=O)OC (configuration not stated) | 20% (inactive)
O=C(CN1C(=O)c2ccccc2S1(=O)=O)Nc1ccc(O)cc1 | 6.78% (inactive)
O=C(O)CCC1CCC(c2cc(F)ccc2F)(S(=O)(=O)c2ccc(Cl)cc2)CC1 (configuration not stated) | 7.06% (inactive)
COc1c2ccoc2cc2oc(C)cc(=O)c12 | 0.747% (inactive)
CN1CCc2ccccc2Cc2[nH]c3ccccc3c2CC1 | 12.1% (inactive)
CC(C)c1nc(CN(C)C(=O)N[C@@H](CCN2CCOCC2)C(=O)N[C@H](CC[C@H](Cc2ccccc2)NC(=O)OCc2cncs2)Cc2ccccc2)cs1 | -16.7% (inactive)
C=C1C[C@]23C[C@@]1(O)CC[C@H]2[C@@]12C=C[C@H](O)[C@@](C)(C(=O)O1)[C@H]2[C@@H]3C(=O)O | 13.1% (inactive)
CN1CCN(CCC=C2c3ccccc3Sc3ccc(S(=O)(=O)N(C)C)cc32)CC1 | 25.4% (inactive) and 73.8% (inactive)

SMILES | activity change, negative = inhibition
CN1C(C(=O)Nc2ccccn2)C(=O)c2sc(Cl)cc2S1(=O)=O (configuration not stated) | 6.43% (inactive)
CCCn1c(=O)c2[nH]c(C34CC5CC(CC3C5)C4)nc2n(CCC)c1=O | -9.56% (inactive)
O=C(O)c1ccccc1O | 10.4% (inactive) and 3.39% (inactive)
CCC(=O)N1CCN(c2ccc(-n3c(=O)ccc4cnc5ccc(-c6cnc7ccccc7c6)cc5c43)cc2C(F)(F)F)CC1 | -56% (inactive)
O=C(NN1C(=O)[C@@H]2[C@@H]3C=C[C@@H]([C@H]4C[C@@H]34)[C@@H]2C1=O)c1ccc(C(F)(F)F)cc1 | 3.93% (inactive)
O=C(Nc1ccc([N+](=O)[O-])cc1O)Nc1ccccc1Br | -48.5% (inactive) and -4.88% (inactive)
CCOc1cc(C(=O)Nc2ccc(Cl)c(-c3nc4ccccc4[nH]3)c2)cc(OCC)c1OCC | -69.9% (inactive)
Cc1ccc2c(Cl)cc(Cl)c(O)c2n1 | -84% (active)
C[C@@H](N)c1ccc(C(=O)Nc2ccnc3[nH]ccc23)cc1 | -3.01% (inactive)
O=C(NCCCl)N(CCCl)[NH2+][O-] | -12% (inactive)
C[C@@H](NC(=O)/C(C#N)=C\c1ccc(O)c(O)c1)c1ccccc1 | -3.05% (inactive)
CC(C)(C)NCC(O)COc1cccc2c1C[C@H](O)[C@H](O)C2 (some centres not stated) | 4.27% (inactive)
OCc1cncc(F)c1 | 11.3% (inactive)
CC(=O)c1cc2ccccc2oc1=O | -2.07% (inactive)
Cn1cnc([N+](=O)[O-])c1Sc1ncnc2nc[nH]c12 | -68.2% (inactive) and -74.1% (active)
N#CCNC(=O)c1ccc(-c2ccnc(Nc3ccc(N4CCOCC4)cc3)n2)cc1 | -88.6% (active)
CCC[C@@H]1C[C@@H](C(=O)N[C@@H](C2O[C@H](SC)[C@H](O)[C@@H](O)[C@H]2O)[C@H](C)Cl)N(C)C1 (some centres not stated) | -0.424% (inactive)
Nc1ncnc2nc[nH]c12 | 5.62% (inactive)
NCC[C@@H](O)C(=O)N[C@@H]1C[C@H](N)[C@@H](O[C@H]2O[C@H](CN)[C@@H](O)[C@H](O)[C@H]2O)[C@H](O)[C@H]1O[C@H]1O[C@H](CO)[C@@H](O)[C@H](N)C1O (some centres not stated) | 22.8% (inactive)
COc1cccc(C=NC=Nc2cccc(OC)c2)c1 | 10.3% (inactive)
Cc1ccc(C(=O)c2cc(O)c(O)c([N+](=O)[O-])c2)cc1 | -80% (active) and 2.13% (inactive)

SMILES | activity change, negative = inhibition
CC(C)Cn1cnc2c1c(=O)n(C)c(=O)n2C | 12.6% (inactive)
Cc1nnsc1C(=O)Nc1ccc(-n2nc(C(F)(F)F)cc2C(F)(F)F)cc1 | -80% (active)
c1ccc(-c2[nH]ncc2-c2ccnc3ccccc23)nc1 | -65.8% (inactive) and -82.5% (active)
CCCCCCCCO | 2.72% (inactive)
Nc1c2c(nc3ccccc13)CCCC2 | -1.53% (inactive) and -2.1% (inactive)
O=C(O)c1cc(N=Nc2ccc(O)c(C(=O)O)c2)ccc1O | 7.94% (inactive)
O=C(c1ccc(/C=C/c2n[nH]c3ccccc23)cc1)N1CCNCC1 | -59.7% (inactive)
CS(=O)(=O)CCNCc1nc(-c2ccc3ncnc(Nc4ccc(OCc5cccc(F)c5)c(Cl)c4)c3c2)cs1 | -30.2% (inactive) and 30.3% (inactive)
O=C(NOCC1CC1)c1ccc(F)c(F)c1Nc1ccc(I)cc1Cl | 11.9% (inactive)
CC(=O)OC1C(=O)C2(C)C(O)CC3OCC3(OC(C)=O)C2C(OC(=O)c2ccccc2)C2(O)CC(OC(=O)C(O)C(NC(=O)c3ccccc3)c3ccccc3)C(C)=C1C2(C)C (configuration not stated) | -87.7% (active)
Cc1cnc(Nc2ccc(OCCN3CCCC3)cc2)nc1Nc1cccc(S(=O)(=O)NC(C)(C)C)c1 | -95.9% (active)
CC(C)N=c1cc2n(-c3ccc(Cl)cc3)c3ccccc3nc-2cc1Nc1ccc(Cl)cc1 | -81.2% (active) and 17.4% (inactive)
CC(=O)Oc1c(C)cc(OCC(O)CNC(C)C)c(C)c1C (configuration not stated) | -4.5% (inactive)
CCS(=O)(=O)N(C)C1c2cc(C#N)ccc2OC(C)(C)C1O (configuration not stated) | -6.08% (inactive)
CC1(C)CC[C@]2(C(=O)O)CC[C@]3(C)C(=CCC4[C@@]5(C)CC[C@H](O)[C@@](C)(CO)C5CC[C@]43C)C2C1 (some centres not stated) | 4.93% (inactive)
CCNC(=O)CCC(N)C(=O)O (configuration not stated) | 15.2% (inactive)
CCC(C)n1ncn(-c2ccc(N3CCN(c4ccc(OC[C@H]5CO[C@](Cn6cncn6)(c6ccc(Cl)cc6Cl)O5)cc4)CC3)cc2)c1=O (some centres not stated) | -63.1% (inactive) and -38.1% (inactive)
COc1ccc(-c2cc(=O)c3c(O)cc(O[C@@H]4O[C@H](CO[C@H]5O[C@H](C)[C@@H](O)[C@H](O)[C@@H]5O)[C@@H](O)[C@H](O)[C@H]4O)cc3o2)cc1O | 14.7% (inactive)
O=C(O)/C=C/c1ccc(Cn2ccnc2)cc1 | -0.196% (inactive) and 8.1% (inactive)
O=C(O)CC(O)(CC(=O)O)C(=O)O | -79.3% (active)
COc1ccccc1N1CCN(CC(C(=O)NC(C)(C)C)c2ccccc2)CC1 (configuration not stated) | 6.24% (inactive)

SMILES | activity change, negative = inhibition
CC(C)[C@H]1c2ccc(F)cc2CC[C@@]1(CCN(C)CCCc1nc2ccccc2[nH]1)OC(=O)C1CC1 | -84% (active) and -73.8% (active)
O=C(O)CC/C=C\CC[C@@H]1[C@@H](N2CCCCC2)[C@@H](O)C[C@@H]1OCc1ccc(-c2ccccc2)cc1 | -4.54% (inactive)
CCCCCCCCCCCCN1CCCCCC1=O | 10.1% (inactive)
Cc1nc2c(-c3cnc(N)nc3)nc(N3CCOCC3)nc2n1C(C)C | -14% (inactive)
CCc1c2c(nc3ccc(O)cc13)-c1cc3c(c(=O)n1C2)COC(=O)[C@]3(O)CC | -93.3% (active)
CC(C)(C#N)c1ccc(N2C(=O)OCc3cnc4ccc(-c5cnc6ccccc6c5)cc4c32)cc1 | -90.7% (active)
Oc1ccc(Nc2nc(-c3ccc(Cl)cc3)cs2)cc1 | 28.7% (inactive)
Clc1ccc(-c2nc3sccn3c2/C=N/OCc2ccc(Cl)c(Cl)c2)cc1 | 27.7% (inactive) and 3.2% (inactive)
C[C@@H]1CN(Cc2ncccn2)C[C@H]1c1nc2c(cnn2C2CCOCC2)c(=O)[nH]1 | 4.49% (inactive)
CCCS(=O)(=O)Nc1ccc(F)c(C(=O)c2c[nH]c3ncc(-c4ccc(Cl)cc4)cc23)c1F | -58.2% (inactive) and -67.7% (inactive)
CN[C@H](C(=O)N[C@H](C(=O)N(C)[C@H](/C=C(\C)C(=O)O)C(C)C)C(C)(C)C)C(C)(C)c1ccccc1 | -73.6% (active)
CCOc1cc(/C=C(/C#N)C(N)=O)cc(CSc2ccccc2)c1O | 32.6% (inactive)
NC(=S)N=Nc1ccc(NN=C(N)N)cc1 | 5.33% (inactive)
Cc1noc(-c2ccc(-c3ccc(CC(=O)O)cc3)cc2)c1NC(=O)O[C@H](C)c1ccccc1 | 6.32% (inactive)
OCc1ccc(O[C@@H]2O[C@@H](CO)[C@@H](O)[C@H](O)[C@H]2O)cc1 | -0.0846% (inactive)
C[C@]12CCC3c4ccc(O)cc4CCC3C1CC[C@@H]2O (some centres not stated) | -87.4% (active)
Nc1nc(=O)n([C@H]2C[C@@H](O)[C@@H](CO)O2)cc1Cl | 7.28% (inactive)
CN1CC[C@H](c2c(O)cc(O)c3c(=O)cc(-c4ccccc4Cl)oc23)[C@H](O)C1 | -83.7% (active)
O=C(O)CCCCN(CCc1ccccc1OCc1ccc(CCc2ccccc2)cc1)Cc1ccc(C(=O)O)cc1 | 10.8% (inactive)
